In PubChem BioAssay AID1508600 (Functional Genomics Laboratory (NCATS/FGL), 2020):
The whole screen tested about 53,000 sequences, of which about 3,700 (7%) were called active. Many of the other results were omitted from the sample, so actives are more common in it than they were. A number with no mark means an inactive call.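 Rule for the calls: active = gene knockdowns whose robust z-score for IL-1 alpha signal is at least 2 or at most -2, so actives lie on both sides; inactive = the rest.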

test: Components of the Cytosolic LPS Sensing Pathway: Gene Identification via Genome-wide siRNA Screen; conditions: RAW264.7 macrophages, IL-1a HTRF, actives lie on both sides, screened at 100 nM (by protocol), cells primed 5 h with Pam3CSK4 first;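 note: robust z of the log signal after scaling to non-targeting control siRNA wells of the plate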
Procedure, shortened: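 Cells (RAW264.7, 1×10^4 per well) were transfected with siRNA at 100 nM and cultured 48h at 37 degrees C. Pam3CSK4 was added for 5 hours; LipidA transfection followed for 24 hour. IL-1a was then measured by HTRF.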

| Sequence | z-score |
| --- | --- |
| CCUGAUCAACAAACCGGAUTT against Rfxank | 1.29 |
| GCUAACGAUAUUUAUCACGTT against Olfr385 | -0.474 |
| CGAAUUCAAAAAGCUAGAGTT against Gsto1 | 0.0531 |
| GCAUCAUCACCACCAUCACTT against Pou3f3 | -0.598 |
| GGUCAAUUCCAUGAUUACGTT against Pgm3 | 0.538 |
| GGUGAAGGUGAACAAGGACTT against Myh9 | 2.92 (active) |
| GUCCCACUGUCCAGUUACATT against Gm9946 | -0.565 |
| GGAAGAGGAGAAGAAAAAGTT against Syf2 | -1.25 |
| GGACCAGGUCCGUUGGAAUTT against Efna1 | 0.636 |
| CCAUGGCACAGACAGCUAUTT against Celf1 | -2.02 (active) |
| GGGCCAGAGUCAGAAAAGGTT against Ebp | 1.98 |
| GGUCAAGAUCCGAAGCUACTT against Cntn2 | -0.749 |
| GGCUAUGAAAGUGACAAUCTT against Tsen15 | -2.74 (active) |
| GGCAGAUCUAUUUAUGGUATT against Ccer1 | 0.229 |
| CCGAGAUUGCCUGUUUGGUTT against Rnf144b | 2.08 (active) |
| UAGUCAUCUUCACUCUCCUTT against Olfr1249 | -0.907 |
| CGCGGAAACUCUCCACUUATT against Psme4 | -1.18 |
| GGUUCUAUGUUGACAAUCATT against Osgin2 | 0.621 |
| CGCACAUGUAGUUAAUAAATT against Iqcg | -0.96 |
| GGGAGAUAAAAAGUUAAGGTT against Bclaf1 | 1.38 |
| GGUAGGAAACCUCUCAGAGTT against Kcnc1 | 0.85 |
| GGCCACAGAUCUUCUGGUGTT against Calml4 | 1.08 |

| Sequence | z-score |
| --- | --- |
| CCAAUUUGACCCAUACUAUTT against Crtc2 | 1.61 |
| CCUCAAGGCAGUUCAUAUUTT against Zfp790 | -0.334 |
| GGCAGUUUGUUAAUGAAUGTT against Pcsk1 | -0.901 |
| GGCUGUCCGUACCUAUAAATT against Cpb1 | -1.26 |
| GGACAAUCAGUACCUUAACTT against Tex9 | -0.375 |
| CCAUGUUCCAGUUAAUGACTT against Ptch1 | -0.419 |
| GCUUCAUGGAUGCAAUUGATT against Adhfe1 | -0.659 |
| GCCAUAGGCUCAUCUUUACTT against Ankib1 | -1.61 |
| GGCCUCUUACAAAGUGAGATT against Supt7l | -0.265 |
| CCAAGUGCUAAACAAGACATT against Spata31 | 1.06 |
| GCAGUCAUUCAAGGUUCCUTT against Hmces | -0.231 |
| CCGGCUAAAUCACCGUGCUTT against Clpb | -0.647 |
| CGAUAUUUGGUGUGAAAUGTT against Tmem70 | -0.609 |
| GGUCUUGGCACAAUUACAUTT against Actl6a | -2.07 (active) |
| GCCAUCUUCGGUCAACUCUTT against Olfr969 | -2.87 (active) |
| GGUUAAUUCCAACAAAGCATT against Orc4 | -0.529 |
| GGCAUUGUAACCCUUGUAATT against Zscan26 | -0.684 |
| AUUUCUGUAAGGCAAAUGUTT against Olfr970 | -0.454 |
| GGCAUUUCGUGGAUCACCGTT against Mtg2 | -1.56 |
| CCCUAACAAACCCUAUUAUTT against Kdm6b | -1.49 |
| GGAUACCAUCAUUGAUGUCTT against Dmap1 | -2.29 (active) |
| GCUAGCAGAGAUACAAUGUTT against Rasal3 | 3 (active) |

| Sequence | z-score |
| --- | --- |
| GCUAAGGACUCAGCAAAACTT against Coq5 | 0.733 |
| GGCUCAAGCGAAAAGCAGATT against Serping1 | -0.46 |
| CGAACAGAGUCUAAUCUCATT against Ptpn1 | 1.69 |
| GGUUCAGAAUCAAUACGAGTT against Krt2 | -0.909 |
| GGAGAGUGAUGAACAGAUGTT against Pctp | 2.21 (active) |
| GGUUUAGGGUCAAGAUAUUTT against Ttf2 | -1.39 |
| GGGAAAGCCAUCCUUCACUTT against Erich5 | 0.288 |
| GGGUUGCCACAUGUUAUAUTT against Smad2 | -0.0821 |
| GGCCCAUCCCACAAUGAUATT against Atg9b | -0.998 |
| GGAGAAAACACAAUGUCUUTT against Limd1 | 0.441 |
| CGUCUGUCAGAAACUACACTT against Atrnl1 | 0.864 |
| GGCAAAUGUAGACAUGUAUTT against Defb44-ps | -0.0483 |
| GCCACGUUCCCUUGAUCAUTT against Mx2 | 1.4 |
| CCCACUAAAAUCCUAUCUCTT against Ggta1 | -2.57 (active) |
| GGGUACAGUCCGAUACAGUTT against Nploc4 | -1.79 |
| CCAAGCAUUAUGAGAUGCUTT against Sec23b | 0.749 |
| GCAGAGCGAUUAUAUGGACTT against Rnpepl1 | -0.308 |
| GCUAAGAAUAGGAGUUAGATT against Ift57 | 0.419 |
| GCCCACGUACAGAAAACAGTT against Aox2 | -1.72 |
| GGAGCUGCUGUUAAUUCCATT against Col5a3 | 1.3 |
| GGGUUGAAUAUGUAGCUUGTT against Dsg1a | 0.697 |
| GGGAAUGAACCUAGAAGAGTT against Tymp | -1.2 |

| Sequence | z-score |
| --- | --- |
| GGGUGGAGAACCAAGUUUUTT against Tmed6 | 3.21 (active) |
| GGGAGGAAAUGAAUGAAUUTT against Gypc | 0.686 |
| GGCAGUCUCAGGUUAUCUCTT against Zfp445 | 0.406 |
| GCAGGAGUUUAUCAGAGGATT against Prim2 | -1.64 |
| GGAAACGAUAGCCAAUAUUTT against Scp2d1 | -1.08 |
| GCUGUUUGAAGCUGAUACCTT against Fads3 | -0.0526 |
| GCAGAUACUGAGAUGCUAUTT against Dkk4 | 2.24 (active) |
| GGCUUAUAUCUGAUUGAUGTT against Rom1 | -1.17 |
| GGCUGAAAUAAAACAAGAATT against Use1 | -0.778 |
| GGGAAUACAUUUUAUCUUCTT against Cpox | -0.16 |
| GGAAUUGAGGUGAUGGAUATT against Sfxn4 | -0.144 |
| GCCGUACGAAAAAUAAGCATT against Rps7 | -0.402 |
| GGAUGUUAUUCGCCACGCGTT against Zfp335 | -0.134 |
| GCCUGUUCUAGGUGACCUATT against Chd3 | 0.236 |
| CCUUUAAAAGUACCAACCCTT against B9d1 | 0.679 |
| GCACAAAAUUCACUGUUAGTT against Olfr112 | 0.965 |
| GGAGAACACAGGUGGACUUTT against Ppy | 0.125 |
| GGAGCUUUGAAGAGACUGGTT against Olfr117 | -2.32 (active) |
| GGCUGGUGAAAGUCAAGGUTT against Arid4a | 0.503 |
| GCAUAGCAAUGAAAAUCUATT against Lrit2 | 1.06 |
| GGACAACUUUGAGGAGAUGTT against Tubg2 | 3.23 (active) |
| GGACAGUUAAUGUUUCUGUTT against Clptm1l | 0.254 |

| Sequence | z-score |
| --- | --- |
| CCAGGCAGCUAAACUGUGUTT against Tex11 | -0.11 |
| GCAGCACAGUACUAUCUCGTT against Ttc4 | -0.339 |
| GGACACCACCAAUCUUGACTT against Arsg | -1.57 |
| GGUCCAGAGGAUGAACAGATT against Crcp | 0.551 |
| GCUAGAGUAUGAGAACUUCTT against Cdc14b | 0.233 |
| GGGACAUAUUGUUUCCCUUTT against Tmco5b | 0.777 |
| GGUAACACAGAAGAAAUCUTT against Higd1a | -0.0444 |
| GGUAAAGAAAUCCUUCAAATT against Syt6 | 2.1 (active) |
| GCGAAUCUCCACAAGAUGGTT against 2300002M23Rik | -0.0187 |
| CCCUCAAUCUAACAGUGCATT against Dsg1b | 0.75 |
| GGAGCUUAGCCUCUGUAUGTT against Gatd3a | -0.86 |
| CGCAUACUGUGGAAUAGUUTT against Spag4 | -1.26 |
| GCCCAUAUCGGAGAAGAUUTT against Cap2 | -1.97 |
| GGUCCUGUUGAGAAUUUAATT against Zdhhc15 | 0.464 |
| CGAUACAGGACCGAAGGAGTT against Fhad1 | -0.196 |
| GGUGAUGAAAAGAAUUGCATT against Pitrm1 | 0.417 |
| CCAACACUAUUACUGUAAATT against Arg2 | 0.159 |
| GGUUGUGGACACAUCCAAATT against Aacs | 2.08 (active) |
| GCCCAGUACUCCGCUUACATT against Bhlhe23 | -2.03 (active) |
| GCUUACAAGUUGCUACUGGTT against Dnajc8 | 0.425 |
